Assay results published in PubChem BioAssay AID2061166 (Soto Lab, Mitchell Center for Alzheimers Disease and …, 2025).
Values without a mark were called inactive.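 Rule for the calls: active = mean tau seeding fluorescence area under 1% of vehicle, meaning inhibition above a set limit; inactive = the rest.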

target: Microtubule-associated protein tau (Homo sapiens) (UniProt P10636); experiment: inhibitors of seeded tau aggregation, primary screen, biochemical, seed amplification, ThT fluorescence (AID 2061166); conditions: Recombinant tau seeded by AD brain, ThT fluorescence AUC; at 100 µM; stronger effect = higher value
Sequence (P10636 whole entry, looked up): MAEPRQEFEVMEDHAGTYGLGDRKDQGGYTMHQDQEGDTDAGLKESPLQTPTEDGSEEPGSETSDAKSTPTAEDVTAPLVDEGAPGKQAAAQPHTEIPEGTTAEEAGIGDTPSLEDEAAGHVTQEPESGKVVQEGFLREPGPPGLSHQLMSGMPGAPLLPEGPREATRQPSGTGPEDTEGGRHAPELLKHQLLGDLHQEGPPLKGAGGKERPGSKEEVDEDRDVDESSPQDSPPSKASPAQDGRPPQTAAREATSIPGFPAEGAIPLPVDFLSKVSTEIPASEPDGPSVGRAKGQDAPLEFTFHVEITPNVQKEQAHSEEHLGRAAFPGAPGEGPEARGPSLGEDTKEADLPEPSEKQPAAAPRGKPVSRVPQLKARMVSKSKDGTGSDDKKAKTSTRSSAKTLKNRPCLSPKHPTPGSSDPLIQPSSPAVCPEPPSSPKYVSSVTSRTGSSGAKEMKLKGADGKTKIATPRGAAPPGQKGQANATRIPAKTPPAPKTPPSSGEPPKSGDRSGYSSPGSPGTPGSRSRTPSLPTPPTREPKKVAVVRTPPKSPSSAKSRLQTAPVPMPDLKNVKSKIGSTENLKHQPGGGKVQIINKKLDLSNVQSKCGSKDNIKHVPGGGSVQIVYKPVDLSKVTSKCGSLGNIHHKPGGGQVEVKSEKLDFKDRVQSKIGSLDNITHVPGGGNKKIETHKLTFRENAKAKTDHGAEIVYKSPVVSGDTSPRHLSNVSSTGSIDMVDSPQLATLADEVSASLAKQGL

| SMILES | inhibition [%] |
| --- | --- |
| Cn1c(CCCC(=O)O)nc2cc(N(CCCl)CCCl)ccc21 | 48 |
| Cn1cc(C2=C(c3cn(C4CCN(Cc5ccccn5)CC4)c4ccccc34)C(=O)NC2=O)c2ccccc21 | 18.6 |
| COc1ccc2c(c1)[nH]c1c(C)nccc12 | 35.5 |
| CNC(=O)Oc1cccc2ccccc12 | 63.7 |
| Cc1cccc(C(C)c2cnc[nH]2)c1C (configuration not stated) | 17.4 |
| O=c1c2ccccc2[se]n1-c1ccccc1 | 51.6 |
| c1cncc(C2=NCCC2)c1 | 32.6 |
| O=C(CS(=O)C(c1ccccc1)c1ccccc1)NO (configuration not stated) | 7.82 |
| COc1ccc(C(=O)O)cc1OC | 11.4 |
| O=C1C=C2C=CC3CC2(O1)C1CCCCN31 (configuration not stated) | 17 |
| COc1ccc(C(CN(C)C)C2(O)CCCCC2)cc1 (configuration not stated) | 40.8 |
| COc1ccc2c3c([nH]c2c1)C(C)=NCC3 | 11.8 |
